Assay results: PubChem BioAssay
Unmarked numbers belong to inactive results. For part of these data: Entries with a potency or affinity are not part of this list. Active and inactive are the calls of the source. Unless noted, how the calls were made is not given here.

Key:
[1] = HepG2 cytotoxicity, primary screen, cytotoxicity control for P. falciparum antimalarial project, cell-based, ATP luminescence (AID 2303;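 active means inhibition above 50%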;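 further: 0% = DMSO wells and 100% = digitonin-killed cells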); conditions: HepG2 viability, 24-48 h, at 10 µM, active compounds read high
[2] = biological target: L-lactate dehydrogenase (Plasmodium falciparum (isolate CDC / Honduras)) (UniProt Q27743); assay: PfLDH activity inhibition – cell lysate, 3D7 strain, counter-screen for P. falciparum growth inhibition project (AID 2304);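 further: 0% = vehicle and 100% = reference inhibitor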; conditions: P. falciparum 3D7 crude extract, LDH APAD/NBT absorbance; at 2 µM; active compounds read high
[3] = inhibition of 3D7 malaria parasite growth – strain 3D7 (AID 2306);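 further: 0% = DMSO wells and 100% = chloroquine plus artemisinin control wells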; conditions: P. falciparum 3D7 erythrocytic growth, LDH absorbance, 72 h; at 2 µM; active compounds read high
[4] = biological target: Calcium-dependent protein kinase 1 (Plasmodium falciparum (isolate 3D7)) (UniProt P62344); assay: PfCDPK1 kinase inhibitors, biochemical, TCAMS library (AID 1159585; cut-off not given, nearly all actives have IC50 up to about 0.98 µM;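 further: inhibitors leave more ATP so luminescence rises with inhibition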); conditions: recombinant PfCDPK1, Kinase-Glo ATP depletion luminescence
[5] = biological target: Plasmodium falciparum protein kinase 6 (PK6, PF3D7_1337100) (UniProt Q8IDW1); assay: PfPK6 kinase inhibitors, biochemical, TCAMS library (AID 1159586); conditions: recombinant PfPK6, Kinase-Glo ATP depletion luminescence
[6] = biological target: Protein kinase 7 (PK7), Plasmodium falciparum 3D7 (PF3D7_0213400) (UniProt Q7YTF7); assay: inhibition of Plasmodium PK7 catalytic activity – biochemical, TCAMS antimalarial set, Kinase-Glo luminescence (AID 1159587); conditions: recombinant PfPK7, Kinase-Glo ATP depletion luminescence
[7] = biological target: Calcium-dependent protein kinase 4 (Plasmodium falciparum (isolate 3D7)) (UniProt Q8IBS5); assay: PfCDPK4 kinase inhibitors, biochemical, TCAMS library (AID 1159588; cut-off not given, nearly all actives have IC50 up to about 0.91 µM); conditions: recombinant PfCDPK4, Kinase-Glo ATP depletion luminescence
[8] = antimalarial activity against Dd2 strain (AID 2302;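 active means growth inhibition above 50% at the single 2 µM test dose, taken to imply half-maximal potency below 2 µM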;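 further: 0% = DMSO untreated growth and 100% = chloroquine plus artemisinin killed control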); conditions: P. falciparum Dd2 in RBCs, LDH growth readout, 72 h; at 2 µM; active compounds read high

Chain of Calcium-dependent protein kinase 4 (Plasmodium falciparum (isolate 3D7)) (Q8IBS5 whole entry, looked up): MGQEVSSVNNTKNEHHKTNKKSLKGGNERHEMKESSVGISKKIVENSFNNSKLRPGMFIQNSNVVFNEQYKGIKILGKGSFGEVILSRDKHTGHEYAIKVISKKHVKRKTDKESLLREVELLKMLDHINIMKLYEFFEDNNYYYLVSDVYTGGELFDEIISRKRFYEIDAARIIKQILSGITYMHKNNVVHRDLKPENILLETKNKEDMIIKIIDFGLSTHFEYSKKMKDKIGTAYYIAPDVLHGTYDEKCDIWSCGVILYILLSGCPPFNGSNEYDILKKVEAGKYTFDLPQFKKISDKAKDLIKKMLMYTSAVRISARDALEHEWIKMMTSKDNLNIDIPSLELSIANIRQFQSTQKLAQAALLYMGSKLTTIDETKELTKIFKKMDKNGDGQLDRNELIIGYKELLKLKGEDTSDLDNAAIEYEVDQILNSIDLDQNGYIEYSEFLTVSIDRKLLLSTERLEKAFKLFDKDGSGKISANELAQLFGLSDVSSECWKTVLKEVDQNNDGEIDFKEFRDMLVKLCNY
Chain of Protein kinase 7 (PK7), Plasmodium falciparum 3D7 (PF3D7_0213400) (Q7YTF7 1-343): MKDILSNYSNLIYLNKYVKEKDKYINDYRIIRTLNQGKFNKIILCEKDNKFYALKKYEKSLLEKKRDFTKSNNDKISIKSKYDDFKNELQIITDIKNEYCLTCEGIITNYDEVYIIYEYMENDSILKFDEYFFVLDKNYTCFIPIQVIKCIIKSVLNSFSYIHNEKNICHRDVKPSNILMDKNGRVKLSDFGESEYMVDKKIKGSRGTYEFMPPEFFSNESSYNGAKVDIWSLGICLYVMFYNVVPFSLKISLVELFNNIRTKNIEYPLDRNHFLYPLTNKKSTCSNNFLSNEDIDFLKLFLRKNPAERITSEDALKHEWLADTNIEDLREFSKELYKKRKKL
Chain of Calcium-dependent protein kinase 1 (Plasmodium falciparum (isolate 3D7)) (P62344 whole entry, looked up): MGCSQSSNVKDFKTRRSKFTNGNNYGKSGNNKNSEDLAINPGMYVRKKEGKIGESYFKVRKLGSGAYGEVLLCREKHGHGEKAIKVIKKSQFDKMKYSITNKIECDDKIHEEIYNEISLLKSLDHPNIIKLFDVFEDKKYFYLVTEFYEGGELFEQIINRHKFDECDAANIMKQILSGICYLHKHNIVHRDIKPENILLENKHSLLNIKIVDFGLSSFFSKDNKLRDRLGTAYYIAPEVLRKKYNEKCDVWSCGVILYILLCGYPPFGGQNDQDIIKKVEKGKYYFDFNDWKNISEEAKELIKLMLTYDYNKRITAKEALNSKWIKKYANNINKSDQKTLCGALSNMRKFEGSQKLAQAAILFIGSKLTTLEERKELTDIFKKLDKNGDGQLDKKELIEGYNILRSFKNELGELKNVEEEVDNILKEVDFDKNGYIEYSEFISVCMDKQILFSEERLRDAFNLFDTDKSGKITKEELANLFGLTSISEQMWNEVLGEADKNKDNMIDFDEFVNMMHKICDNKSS
Chain of Plasmodium falciparum protein kinase 6 (PK6, PF3D7_1337100) (Q8IDW1 1-305): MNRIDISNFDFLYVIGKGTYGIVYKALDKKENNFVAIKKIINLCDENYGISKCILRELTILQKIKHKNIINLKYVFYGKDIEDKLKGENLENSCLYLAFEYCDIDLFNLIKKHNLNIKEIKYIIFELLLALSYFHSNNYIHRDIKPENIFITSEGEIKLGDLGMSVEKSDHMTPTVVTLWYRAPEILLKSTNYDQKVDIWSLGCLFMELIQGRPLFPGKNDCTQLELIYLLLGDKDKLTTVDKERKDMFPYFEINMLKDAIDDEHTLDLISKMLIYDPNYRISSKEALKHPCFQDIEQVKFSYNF
Chain of L-lactate dehydrogenase (Plasmodium falciparum (isolate CDC / Honduras)) (Q27743 whole entry, looked up): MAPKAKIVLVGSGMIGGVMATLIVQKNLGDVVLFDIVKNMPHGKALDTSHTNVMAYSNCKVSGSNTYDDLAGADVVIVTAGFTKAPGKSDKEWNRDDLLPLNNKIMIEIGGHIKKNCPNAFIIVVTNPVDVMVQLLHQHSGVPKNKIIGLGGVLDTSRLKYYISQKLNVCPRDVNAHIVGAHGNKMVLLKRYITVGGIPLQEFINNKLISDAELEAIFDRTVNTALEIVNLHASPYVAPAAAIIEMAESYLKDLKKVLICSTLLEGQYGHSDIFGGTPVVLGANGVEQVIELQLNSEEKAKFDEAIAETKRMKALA

| Compound | inhibition [1] [%] | inhibition [2] [%] | growth inhibition [3] | outcome [4] | outcome [5] | outcome [6] | outcome [7] | growth inhibition [8] |
| --- | --- | --- | --- | --- | --- | --- | --- | --- |
| Cc1cc(OCCCN2CCC(NC(=O)c3ccc(Br)cc3)C2)c2ccccc2n1 (stereo unspecified) | 13 | -3 | 85% (active) | inactive | inactive | inactive | inactive |  |
| CCc1cc(-c2n[nH]c(C(F)(F)F)c2-c2ccccc2)c(O)cc1OC | 9 | 1 | 84% (active) | inactive | inactive | inactive | inactive |  |
| O=C(O)CCc1ccc(-c2c[nH]c3ncc(-c4ccc5ncccc5c4)cc23)cc1 | 30 | -3 | 88% (active) | inactive | inactive | inactive | inactive |  |
| CC(C)C(=O)NC(NC(=S)Nc1ccc(Br)cc1)C(Cl)(Cl)Cl (stereo unspecified) | -5 | 3 | 93% (active) | inactive | inactive | inactive | inactive |  |
| COc1ccc(N=C(N)Nc2ccccc2)nc1Cc1ccccc1 | 17 | -6 | 81% (active) | inactive | inactive | inactive | inactive |  |
| O=C(Nc1cccc(-c2nn3ccccc3c2-c2ccnc(Nc3cccc(F)c3)n2)c1)C1CCCCC1 | 44 | 3 | 85% (active) | inactive | inactive | inactive | inactive |  |
| COc1ccc(Cl)cc1N1CCN(CCCNC(=O)c2ccc(-c3nc4c(C)cccc4[nH]3)s2)CC1 | -2 | 5 | 98% (active) | inactive | inactive | inactive | inactive |  |
| Brc1ccsc1-c1nc(NC2CCN(Cc3ccccc3)CC2)no1 | 0 | -2 | 80% (active) | inactive | inactive | inactive | inactive |  |
| CC(C)Cc1csc(NC(=O)C=Cc2ccco2)c1C(=O)O | 4 | -2 | 82% (active) | inactive | inactive | inactive | inactive |  |
| CC(=O)Nc1cccc(Nc2c3ccccc3nc3ccccc23)c1 | 31 | 5 | 82% (active) | inactive | inactive | inactive | inactive |  |
| CN1CCC(N2CCN(C(=O)c3cccc(-c4cccc(-c5nc6ccccc6[nH]5)c4)c3)CC2)CC1 | 10 | 3 | 100% (active) | inactive | inactive | inactive | inactive |  |
| O=C(Nc1ccc(OC2CCN(CC3CC3)CC2)c(Cl)c1)c1ccc2ncccc2c1 | 19 | -2 | 84% (active) | inactive | inactive | inactive | inactive |  |
| c1ccc2sc(-c3csc(Nc4ccncc4)n3)nc2c1 | -4 | -1 | 86% (active) | inactive | inactive | inactive | inactive |  |
| Oc1ccc(CNCC2CCN(CC3CCCCC3)CC2)cc1 | 9 | -1 | 82% (active) | inactive | inactive | inactive | inactive |  |
| Cc1ccc(Nc2c3ccccc3nc3ccc(C)cc23)cc1 | 26 | -2 | 88% (active) | inactive | inactive | inactive | inactive |  |
| CCN(CC)CCCN(C(=O)Nc1cc(F)cc(F)c1)c1nc(-c2ccc(F)cc2)cs1 | 27 | 0 | 82% (active) | inactive | inactive | inactive | inactive |  |
| Cc1nc(Cl)c2c(-c3ccccc3)csc2n1 | -11 | 1 | 84% (active) | inactive | inactive | inactive | inactive |  |
| C=CCOc1cc(Cc2cnc(N)nc2N)cc(OC)c1OC | -14 | 2 | 81% (active) | inactive | inactive | inactive | inactive |  |
| CCCN1CCN(CCNc2c3ccccc3nc3ccccc23)CC1 | 13 | 3 | 88% (active) | inactive | inactive | inactive | inactive |  |
| CCS(=O)(=O)c1ccc(OC)c(Nc2nccc(-c3c(-c4cccc(NC(=O)c5c(F)cccc5F)c4)nn4ncccc34)n2)c1 | 27 | -5 | 87% (active) | inactive | inactive | inactive |  | 88% (active) |
| O=c1c2cccnc2sn1-c1ccccc1 |  | 0 |  | inactive | inactive | inactive | inactive |  |
| N#Cc1ccc(C(=O)Nc2cc(-c3cccc(O)c3)cc3[nH]ncc23)cc1 | 15 | -1 | 90% (active) | inactive | inactive | inactive |  | 79% (active) |
| NS(=O)(=O)c1cccc(N=Cc2c(O)[nH]c3ccc(S(=O)(=O)Cc4c(Cl)cccc4Cl)cc23)c1 | 1 | 4 | 92% (active) | inactive | inactive | inactive |  | 99% (active) |
| Cc1[nH]nc2ccc(-c3cc(OC[C@@H](N)Cc4ccccc4)cnc3-c3cc4ccccc4s3)cc12 | 41 | -3 | 99% (active) | inactive | inactive | inactive |  | 68% (active) |
| CC(=O)Nc1ccc(CN2CCc3ccc(NS(=O)(=O)c4ccc(-c5cccc(C(F)(F)F)c5)cc4)cc3CC2)s1 | 23 | 0 | 82% (active) | inactive | inactive | inactive | inactive |  |
| CCN(CC)CCNC(=O)c1ccc(N=Cc2c(O)[nH]c3ccc(S(=O)(=O)Cc4c(Cl)cccc4Cl)cc23)cc1 | 25 | 3 | 100% (active) | inactive | inactive | inactive |  | 56% (active) |
| Cc1ccc(Cn2ccc3c4c(N)nc(N)nc4ccc32)cc1 |  | -6 | 99% (active) | inactive | inactive | inactive | inactive |  |
